Reference: PubChem BioAssay AID1159580 (chemical genetic matrix, 2015)
Values joined by “and” are separate entries in the source; they are usually repeats but may differ in a detail not shown here. Equal values may be shown once. The campaign covered roughly 5,500 compounds. About 2,000 (36%) were called active. Roughly 18% stayed inconclusive and do not appear here. No stated cut-off is given here; in the data, active means normalized growth mostly below about 0.91 (no sharp cut-off); inconclusive means no clear call, values can overlap the other calls; inactive means mostly above about 0.92. The list shows a part of the results.

Assay: chemical genetic growth profiling, strain panel (AID 1159580);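 further: tested at 20 µM; growth read once vehicle control cultures reached saturation at 30 °C; 1 = growth at the plate median or of vehicle wells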
Details: S. cerevisiae deletion strains, growth OD

Measured: normalized growth

NC(Cc1c[nH]c2ccccc12)C(=O)O (configuration not stated)
inactive: locus YAL013W, strain DEP1, stronger effect = lower value 1 | locus YAL021C, strain ccr4, stronger effect = lower value 1 | locus YAL026C, strain drs2, stronger effect = lower value 1.01 | locus YAL030W, strain snc1, stronger effect = lower value 1.02 | locus YBL061C, strain skt5, stronger effect = lower value 1.04 | locus YBR009C, strain hhf1, stronger effect = lower value 1 | locus YBR021W, strain FUR4, stronger effect = lower value 1.01 | locus YBR023C, strain chs3, stronger effect = lower value 1.02 | locus YBR171W, strain sec66, stronger effect = lower value 1.03 | locus YBR229C, strain ROT2, stronger effect = lower value 0.957 | locus YBR231C, strain swc5, stronger effect = lower value 1.02 | locus YBR279W, strain paf1, stronger effect = lower value 1.02 | locus YCL011C, strain gbp2, stronger effect = lower value 1.02 | locus YCL016C, strain dcc1, stronger effect = lower value 1.01 | locus YCL029C, strain bik1, stronger effect = lower value 0.98 | locus YCL061C, strain MRC1, stronger effect = lower value 1.01 | locus YCL069W, strain vba3, stronger effect = lower value 1.03 | locus YCR088W, strain abp1, stronger effect = lower value 1.02 | locus YDL005C, strain med2, stronger effect = lower value 1.03 | locus YDL035C, strain GPR1, stronger effect = lower value 1 | locus YDL040C, strain nat1, stronger effect = lower value 1.03 | locus YDL074C, strain BRE1, stronger effect = lower value 1.02 | locus YDL101C, strain DUN1, stronger effect = lower value 0.984 | locus YDL134C, strain PPH21, stronger effect = lower value 0.961 | locus YDL185W, strain tfp1, stronger effect = lower value 0.986 | locus YDL192W, strain arf1, stronger effect = lower value 0.984 | locus YDR001C, strain nth1, stronger effect = lower value 1.04 | locus YDR069C, strain doa4, stronger effect = lower value 1 | locus YDR101C, strain arx1, stronger effect = lower value 0.996 | locus YDR137W, strain rgp1, stronger effect = lower value 1.03 | locus YDR150W, strain NUM1, stronger effect = lower value 0.965 | locus YDR159W, strain sac3, stronger effect = lower value 1.02 | locus YDR162C, strain NBP2, stronger effect = lower value 0.998 | locus YDR195W, strain ref2 1.02 | locus YDR297W, strain sur2, stronger effect = lower value 1.02 | locus YDR318W, strain mcm21, stronger effect = lower value 0.988 | locus YDR334W, strain swr1, stronger effect = lower value 1.02 | locus YDR335W, strain msn5, stronger effect = lower value 1.03 | locus YDR388W, stronger effect = lower value 0.997 | locus YDR392W, strain spt3, stronger effect = lower value 0.939 | locus YDR502C, strain sam2, stronger effect = lower value 0.997 | locus YEL003W, strain gim4, stronger effect = lower value 1.01 | locus YEL037C, strain rad23, stronger effect = lower value 1.02 | locus YEL061C, strain CIN8 (second series), stronger effect = lower value 1.02 | locus YEL061C, strain CIN8, stronger effect = lower value 0.987 | locus YER015W, strain faa2, stronger effect = lower value 1.02 | locus YER016W, strain bim1, stronger effect = lower value 1.02 | locus YER110C, stronger effect = lower value 0.98 | locus YER111C, strain swi4, stronger effect = lower value 1.03 | locus YER155C, strain BEM2 (second series), stronger effect = lower value 0.997 | locus YER155C, strain BEM2, stronger effect = lower value 1.01 | locus YER167W, strain BCK2, stronger effect = lower value 1.01 | locus YFR010W, strain ubp6, stronger effect = lower value 1.02 | locus YGL078C, strain dbp3, stronger effect = lower value 0.982 | locus YGL086W, strain mad1, stronger effect = lower value 1.01 | locus YGL167C, strain pmr1, stronger effect = lower value 1.02 | locus YGL173C, strain kem1, stronger effect = lower value 1.03 | locus YGL227W, strain vid30, stronger effect = lower value 1.03 | locus YGL240W, strain doc1, stronger effect = lower value 1 | locus YGL248W, strain PDE1, stronger effect = lower value 0.991 | locus YGL253W, strain hxk2, stronger effect = lower value 1.01 | locus YGR078C, strain PAC10, stronger effect = lower value 0.991 | locus YGR135W, strain pre9, stronger effect = lower value 0.993 | locus YGR229C, strain SMI1, stronger effect = lower value 1 | locus YGR252W, strain gcn5, stronger effect = lower value 0.981 | locus YHR013C, strain ard1, stronger effect = lower value 1.02 | locus YHR027C, strain rpn1, stronger effect = lower value 1.02 | locus YHR030C, strain SLT2, stronger effect = lower value 0.988 and 0.966 | locus YHR079C, strain IRE1 (second series), stronger effect = lower value 0.989 | locus YHR079C, strain IRE1, stronger effect = lower value 0.983 | locus YHR094C, strain hxt1, stronger effect = lower value 0.988 | locus YHR129C, strain ARP1, stronger effect = lower value 0.993 | locus YHR142W, strain chs7, stronger effect = lower value 1.03 | locus YHR200W, strain rpn10, stronger effect = lower value 0.995 | locus YIL066C, strain RNR3, stronger effect = lower value 0.979 | locus YIL073C, strain SPO22, stronger effect = lower value 1 | locus YIL125W, strain kgd1, stronger effect = lower value 0.998 | locus YIR030C, strain dcg1, stronger effect = lower value 0.992 | locus YJL092W, strain hpr5, stronger effect = lower value 1.03 | locus YJL095W, strain BCK1 (second series), stronger effect = lower value 1.02 | locus YJL095W, strain BCK1, stronger effect = lower value 1.04 and 0.984 | locus YJL115W, strain asf1, stronger effect = lower value 1.03 | locus YJL129C, strain trk1, stronger effect = lower value 1.02 | locus YJL134W, strain LCB3, stronger effect = lower value 0.987 | locus YJL154C, strain vps35, stronger effect = lower value 1.02 | locus YJL164C, strain tpk1, stronger effect = lower value 1 | locus YJL166W, strain qcr8, stronger effect = lower value 1.01 | locus YJL168C, strain set2, stronger effect = lower value 0.99 | locus YJL187C, strain SWE1 (second series), stronger effect = lower value 0.973 | locus YJL187C, strain SWE1, stronger effect = lower value 1.03 | locus YJR043C, strain POL32, stronger effect = lower value 1.01 | locus YJR066W, strain TOR1, stronger effect = lower value 0.978
